# From PubChem BioAssay
# Hits are enriched below; roughly 4.6% of the tested compounds scored in any of these assays.
# Vaccinia Venus: vaccinia inhibition (Venus reporter) | Vaccinia virus Venus reporter expression, fluorescence | hit rate 0.46% among 330,000 | Potency, µM (top dose mostly 36.5 µM), inactives show at the highest dose activity change, negative = inhibition, usual class: inhibitors; calls by dose curve; tested in A549 cells; further: nearly all actives have a fitted effect of over 30% in size
# HCV inhibitor: inhibitors of hepatitis C virus infection; Huh7.5.1 HCVcc-Cre infection, luciferase reporter, 44 h; Potency, µM (titrated, usually from 41.8 µM), inactives show at the top dose activity change, negative = inhibition, actives largely listed as inhibitors; hit rate 3.4% among 340,000; AID 651820; active means well fitted inhibition curve with a large enough effect; inconclusive means small, poorly fitted or top-dose-only effect, or another doubt; inactive means no such curve, though single readings can be large or run the other way
#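 1,000 cells/well; 4 h culture; + compound; + HCVcc-Cre (~0.5 moi); 44 h; luciferase substrate, RT 15 min; read 15 sec.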
# MARV entry inh: Marburg virus entry inhibition. Marburg virus pseudotyped entry inhibition, cell reporter. Potency, µM (titrated, usually from 37.8 µM), without a hit: at the highest dose activity change, negative = inhibition, actives largely listed as inhibitors. hit rate 1.8% among 300,000; calls by dose curve; tested in HEK293 cells
# Lassa entry inh: inhibitors of Lassa virus binding or cell entry; hit rate 1.2% among 300,000; Lassa virus pseudotype entry inhibition, cell reporter; Potency, µM (doses to about 37.9 µM), without a hit: top-dose activity change, negative = inhibition, most hits filed as inhibitors; calls by dose curve; tested in HEK293 cells; further: nearly all actives have a fitted effect of over 50% in size
# Vaccinia mCherry: inhibitors of vaccinia virus infection (mCherry reporter signal) | Potency, µM (series often up to 36.5 µM), for the others: at the highest dose activity change, negative = inhibition, hits mostly inhibitors | hit rate 0.63% among 310,000 | Vaccinia virus mCherry reporter infection, fluorescence; calls by dose curve; tested in A549 cells; further: nearly all actives have a fitted effect of over 35% in size
# * hit, by the source's call; i = inactive; ? = inconclusive; · = no result given; ! = not active in a repeat; [ ] = another dose, or the depositor's remark. On the % scale 0 is the no-effect control and ±100 the full control effect; potency means the concentration at half of the fitted maximal effect.
SMILES,Vaccinia Venus,HCV inhibitor,MARV entry inh,Lassa entry inh,Vaccinia mCherry
CCN(CC)S(=O)(=O)c1cccc(S(=O)(=O)c2cccc(S(=O)(=O)N(CC)CC)c2)c1,·,11.2µM*,?,?,·
Cn1c(=O)c2nncnc2n(C)c1=O,-8.5%,-4.1%[0.335 µM],1.0%,8.1%,i
Cc1cccc(/C=N/NC(=O)c2cc(Br)ccc2O)n1,-22.5%,3.98µM*,?,?,-28.7%
CN(C(=O)c1ccc(-c2ccccc2)cc1)C1CCCCC1,4.6%[7.34 µM],-19.8%,?,?,-17.4%[7.34 µM]
CCCCCCCCNC(=O)CC(NS(=O)(=O)c1ccc(NC(C)=O)cc1)C(C)C (centres undefined),-23.4%,14.7%,7.7%,2.06µM*,-27.4%
O=C(C[n+]1cccc2cc(Cl)ccc21)c1ccc(I)cc1,78.1%,·,·,·,-15.6%
COc1ccc(/C=C2\CC/C(=C\c3ccc(OC)c(OC)c3)C2=O)cc1OC,-8.5%,?,?,?,i
CN(Cc1ccccc1)C1=CC(=[N+]2CCCCC2)CC(C)(C)C1,-21.2%[7.34 µM],2.82µM*,·,·,i[7.34 µM]
Cc1nc(-c2cccc(NC(=O)c3ccc(-n4cccn4)cc3)c2)cs1,·,11.2µM*,·,·,·
CC1CCN(CC(=O)Nc2ccccc2-c2ccccc2)CC1,-16.3%,35.5µM*,-14.6%,0.4%,-18.5%
Cc1cc(N(C)Cc2ccccc2)nc2cc(O)ccc12,-6.5%,-25.3%,5.9%,15.0%,-17.1%
COc1cc2c(cc1C(F)(F)F)N(C(=O)Nc1cc(F)cc(-c3cccnc3)c1)CC2,-26.9%,·,1.26µM*,·,-4.7%
CC(=O)C[n+]1cccc2cc(Cl)ccc21,9.8%,·,·,·,-13.4%
COc1cc2c3cc1Oc1cc(ccc1O)CC1c4c(cc(OC)c(O)c4Oc4ccc(cc4)CC3N(C)CC2)CC[N+]1(C)C (centres undefined),4.1%,·,·,·,-10.6%
O=C1N=C(O)CN1/N=C/C1C=CC(c2ccc([N+](=O)[O-])cc2)O1 (centres undefined),·,·,16.0%,·,·
Brc1ccc(-c2csc3ncnc(-n4nnc5ccccc54)c23)cc1,-23.1%,?,12.6µM*,?,-11.5%
CCCCCCC[C@@H](C/C=C/CCC(=O)N(C)C/C(=C/Cl)C/C(=C\C(=O)N1CC(OC)=CC1=O)OC)OC,?,?,·,·,10µM*
CC(=O)C1=C(C)N(Cc2ccccc2)C(=O)NC1c1ccc(Br)cc1 (centres undefined),·,·,-4.3%[14.2 µM],15.6%[14.3 µM],·
CCOC(=O)C1CCN(C(=O)c2oc3ccc(S(=O)(=O)N4CC(C)CC(C)C4)cc3c2C)CC1 (centres undefined),·,4.47µM*,?,-25.1%,·
CC[C@]12c3[nH]c4cc(-c5ccco5)ccc4c3CCN1C(=O)[C@@H](CC(=O)NCc1cccc(C(F)(F)F)c1)C[C@@H]2C(=O)N1CCN(C(=O)c2ccco2)CC1,?,?,·,·,12.6µM*
Cc1cccn2c(=O)c3cc(C(N)=S)c(=N)n(CCCOC(C)C)c3nc12,-13.3%,11.2µM*,?,?,-14.9%
CCCCC/C=C\C/C=C\CCCCCCCC(=O)NCC(=O)O,-10.5%[3.33 µM],·,·,·,-15.2%[3.33 µM]
O=C(N/N=C/c1cn(-c2cccs2)nc1-c1ccccc1)c1ccccc1Cl,-16.4%,11.2µM*,?,?,-10.5%
COc1cc(C2C3=C(Nc4ncnn42)c2ccccc2CC3)cc(OC)c1OC (centres undefined),·,?,0.731µM*!,?,·
CC(=O)N1CCc2c(sc3nc(SCC(C)C)n(-c4ccc(C)c(Cl)c4)c(=O)c23)C1,1.7%,·,?,?,1.1%
SMILES,Vaccinia Venus,HCV inhibitor,MARV entry inh,Lassa entry inh,Vaccinia mCherry
COc1cccc(-c2cc(C(=O)NCc3ccccc3)[nH]n2)c1,-14.1%,·,·,7.94µM*,-12.7%
Cc1nc(-c2ccc(S(=O)(=O)Nc3ccc(OC(F)(F)F)cc3)cc2)co1,-0.6%,·,·,-2.6%[46.1 µM],-1.7%
C[C@@H]1/C=C/CC(=O)OC[C@H](C)C(=O)OC[C@H]2O[C@H]1C=C[C@H]2O,·,·,-13.6%[14.2 µM],·,·
CC1=CC(=C2C(=O)c3ccccc3C2=O)C=C(C)O1,-17.5%,-12.8%,-10.1%,9.5%,-13.8%
Cc1ccc(CN2C3CCCC2CC(NC(=O)c2ccc(C)cc2)C3)cc1 (centres undefined),·,31.6µM*,13µM*,?,·
Cc1ccc(C(=O)NCCc2cccs2)cc1,·,-20.9%,1.83µM*,?,·
Cc1ccccc1C(OCC(O)CN1CCN(CCO)CC1)c1ccccc1 (centres undefined),·,4.4%,-4.4%,·,·
COc1ccc2c(c1)[C@]1(C)CCC(=O)C[C@H]1CC2,-6.2%,·,·,·,-6.5%
CN(C)CC[C@@H](c1ccc(Cl)cc1)c1ccccn1,-12.9%,?,5.62µM*!,1.1%,-20.3%
O=[N+]([O-])c1nn(-c2ccc3c(c2)OCCO3)n(O)c1=Nc1ccccc1,-10.0%,?,1.46µM*,7.08µM*,-13.9%
FC(F)(F)c1cccc(C2NCc3ccccc3-n3cccc32)c1 (centres undefined),-25.3%,1.7%,?,11.2µM*,?
CCc1ccc(S(=O)(=O)c2nnn3c2nc(Nc2ccc(F)cc2)c2cc(Cl)ccc23)cc1,?,·,11.6%[46.1 µM],·,?
CCOC(=O)c1sc(NC(=O)CN2C(=O)NC3(CC(C)CC(C)(C)C3)C2=O)c(C(=O)OCC)c1C (centres undefined),-6.1%,4.8%,-29.8%,-6.0%,-14.7%
O=C(CSc1nccn1Cc1ccc(Cl)cc1)NC1CCCC1,-14.3%,·,·,-1.1%[46.1 µM],i
COc1cccc(/C=N/NC(=O)CSCC(=O)Nc2ccccc2)c1O,·,25.1µM*,20.6µM*,?,·
O=C(/C=C/c1ccc(Cl)cc1)NCc1cccs1,-17.2%,-5.6%,-3.5%,5.8µM*,i
Oc1ccc(Cl)cc1/C=C/c1ccc2cccc(O)c2n1,1.9%,?,?,-15.8%[46.1 µM],?
NC(=S)c1ccc[n+]([C@@H]2O[C@@H](COP(=O)([O-])OP(=O)(O)OC[C@H]3O[C@@H](n4cnc5c(N)ncnc54)[C@H](OP(=O)(O)O)[C@@H]3O)C(O)C2O)c1 (some centres undefined),·,·,22.8%,13.7%,·
CCc1ccccc1NC(=O)c1ccc2nc(C(C)C)oc2c1,-23.6%,·,·,-6.2%[46.1 µM],?
CC(=O)Nc1ccc(S(=O)(=O)N(C)C2CCN(C)CC2)cc1,2.9%,6.1%,-7.5%,2.4%,-9.3%
COc1ccccc1Nc1c2ccccc2nc2ccccc12,?,10µM*,?,?,11.2µM*
COc1ccccc1C1CCCN1Cc1nc(-c2ccc(C)s2)oc1C (centres undefined),36.0%,?,?,3.55µM*,?
COc1cccc(CC(=O)NCc2ccc3c(c2)CCN3C(C)=O)c1,-7.9%,·,·,?,-9.9%
COc1cccc(/C=N/Nc2nnc(C)n2N)c1OCc1ccccc1Cl,-5.1%,22.4µM*,3.0%,-7.8%,i
OCc1cc(C(O)CNCCCCCCOCCCCc2ccccc2)ccc1O (centres undefined),-20.3%,8.91µM*,11.2µM*!,?,?
S=C(c1ccc(Cl)cc1)N1CCN(Cc2ccccc2)CC1,3.9%,-22.4%,-0.5%[46.1 µM],-19.2%[46.1 µM],?
CCCCCCCCCCOC(=O)Cn1c(COc2ccccc2OC)[n+](C)c2ccccc21,14.1µM*,14.1µM*,2.51µM*,?,?
